For experiment [1], the system named is Staphylococcus aureus. The conditions noted are these: Concentration 32 ug.mL-1; ASSAY_TEST Inhibition of Bacterial Growth; detection method Absorption (OD600); MEDIA CAMHB; plate type 384well; NBS; CORNING #3640; time 18 hr.
For experiment [2], the system named is Escherichia coli. The conditions noted are these: Concentration 32 ug.mL-1; ASSAY_TEST Inhibition of Bacterial Growth; detection method Absorption (OD600); MEDIA CAMHB; plate type 384well; NBS; CORNING #3640; time 18 hr.

This passage reports Inhibition results from ChEMBL document CHEMBL4513140, “CO-ADD screening of Lancaster University (UK) compounds” (2021).

Each structure is given as a SMILES string. Entries with a potency or affinity are not part of this list.

For orientation: Inhibition means the relative decrease from the control value, in per cent.

Turning to `CC(=O)c1cc(C(C)=O)cc(C(C)=O)c1`, the results for the Inhibition in experiment [1] and in experiment [2] were 25.72% and -14.66%, respectively.
`c1ccc2nc3c4cccnc4c4ncccc4c3nc2c1`: the Inhibition in experiment [1] is 8.68%; in experiment [2], -14.57%.
In the case of `CC(=NN)c1cc(/C(C)=N/N)cc(/C(C)=N/N)c1`, the Inhibition in experiment [1] is recorded as 18.93%; in experiment [2], 9.06%.
Regarding `COC(=O)c1ccc(S)cc1`, the Inhibition in experiment [1] was 8.34%; in experiment [2], -21.23%.
